Calls of active or inactive are those of the source. Unless noted, how the calls were made is not given here.
How the values were obtained:
[1] = compounds binding Alexa647 anti-His antibody – biochemical, small-molecule microarray, 635 nm fluorescence, artefact control for SMM control protein annotation, primary screen (AID 1128); settings: higher = more signal;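 further: score merges feature fluorescence with signal-to-noise for each printed compound spot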
[2] = tested on: Human papillomavirus type 1a E7 protein (residues 1-88); experiment: HPV1a E7 small-molecule binders, primary screen, biochemical, small-molecule microarray, residues 1-88, 635 nm (AID 1129); settings: small-molecule microarray binding, fluorescence 635 nm; higher = more signal
[3] = target: Focal adhesion kinase 1 (Homo sapiens) (UniProt Q05397); experiment: PTK2 protein binding on printed compound slides – biochemical, small-molecule microarray, 635/667 nm fluorescence, BSA, DTT, primary screen (AID 1130); settings: 635 nm fluorescence, higher = more signal;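 further: composite of spot emission at 667 nm and signal to noise over triplicate slides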
[4] = tested on: Fibrinogen (Alexa647-labelled); experiment: Alexa647-fibrinogen binding to printed small molecules – biochemical, small-molecule microarray, 635/667 nm fluorescence, artefact control for SMM control-protein annotation, profiling panel (AID 1131); settings: fibrinogen-A647 binding fluorescence, higher = more signal;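 further: z-score merges 667 nm fluorescence with per-spot signal-to-noise over triplicate slides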
[5] = target: Follistatin (Homo sapiens) (UniProt P19883); experiment: FST protein binding to printed compounds – biochemical, small-molecule microarray, 635/667 nm fluorescence, primary screen (AID 1132); settings: 635 nm fluorescence, higher = more signal
[6] = target: Fibroblast growth factor 2 (Homo sapiens) (UniProt P09038); experiment: basic fibroblast growth factor binding to printed compounds – biochemical, small-molecule microarray, 635/667 nm fluorescence, primary screen (AID 1133); settings: FGF2, fluorescence 635/667, higher = more signal
[7] = JC-1 mitochondrial potential readout, lung cancer cells – cell-based, A549, JC-1 fluorescence, basal, 24 h, 100 nL, profiling panel (AID 1138); settings: higher = more signal;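 further: A549 lung adenocarcinoma cells under basal conditions with no added stimulus; test concentration not given here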
[8] = tested on: Lefty1; experiment: Lefty1 protein binding to printed compounds – biochemical, small-molecule microarray, 635/667 nm fluorescence, primary screen (AID 1139); settings: fluorescence 635/667, higher = more signal
[9] = tested on: wheat germ agglutinin (Triticum aestivum), Alexa647-labelled; experiment: Alexa647-WGA lectin binding to printed small molecules – biochemical, small-molecule microarray, 635/667 nm fluorescence, artefact control for SMM control-protein annotation, profiling panel (AID 1140); settings: WGA-A647 binding, 635 nm fluorescence, higher = more signal;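 further: score merges 667 nm feature emission with signal to noise over triplicate slides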
[10] = target: Luciferin 4-monooxygenase (Photinus pyralis) (UniProt P08659); experiment: inhibition of purified Photinus pyralis luciferase – biochemical, luminescence, purified enzyme, 2006 set, primary screen (AID 1141); settings: purified firefly luciferase, SteadyGlo luminescence, 30 min; higher = more signal, called active from +8 up or from −8 down;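 further: cell-free assay with purified firefly luciferase at 100 ng per well in PBS; test concentration not given here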
[11] = tested on: Wnt5a (protein binding on small-molecule microarray); experiment: small molecules binding Wnt5a protein – biophysical, small-molecule microarray, 635/667 nm fluorescence, primary screen (AID 1142); settings: 635 nm fluorescence, higher = more signal;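 further: fluorescence read at 667 nm with signal to noise per printed feature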
[12] = ATP-based viability of Huh7 replicon cells – cell-based, CellTiter-Glo luminescence, basal, 48 h, cytotoxicity control for HCV replication inhibitor project, primary screen (AID 1143); settings: higher = more signal, called active from +8 up or from −8 down;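 further: Huh7 hepatoma cells carrying a hepatitis C replication reporter with no stimulus; test concentration not given here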
[13] = Pseudomonas biofilm growth suppression – PAO1 strain, BacTiter-Glo luminescence, LB-PBS, primary screen (AID 1144); settings: P. aeruginosa PAO1 biofilm, 12 h, higher = more signal
[14] = basal CRE-LacZ reporter activity in PC12 – cell-based, unstimulated, primary screen (AID 1145); settings: no forskolin, luminescence, 4.5 h, higher = more signal, called active from +8 up or from −8 down
[15] = forskolin-driven CRE-LacZ activity in PC12 – cell-based, CRE-LacZ reporter, forskolin-stimulated, primary screen (AID 1146); settings: luminescence, 4.5 h, higher = more signal, called active from +8 up or from −8 down;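 further: PC12 cells with 6xCRE LacZ reporter stimulated by forskolin 10 µM; beta-galactosidase reporter signal reflecting CREB driven transcription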
[16] = target: Streptavidin (Streptomyces avidinii) (UniProt P22629); experiment: compounds binding control protein streptavidin – biophysical, small-molecule microarray, 635/667 nm fluorescence, artefact control for SMM compound annotation, primary screen (AID 1147); settings: higher = more signal;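 further: signal reflects streptavidin binding to arrayed compounds as a control protein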
[17] = probe aInhba binding on compound microarray – biochemical, small-molecule microarray, 635/667 nm fluorescence, primary screen (AID 1148); settings: higher = more signal;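 further: score merges 667nm spot fluorescence with signal-to-noise for antibody binding to printed compounds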
[18] = target: Torsin-1A (Homo sapiens) (UniProt O14656); experiment: TOR1A wild-type binding on microarray – cell lysate, small-molecule microarray, lysate, 635/667 nm, primary screen (AID 1149); settings: COS7 hTOR1A-WT lysate, 635 nm fluorescence, higher = more signal
[19] = target: Torsin-1A (Homo sapiens) (UniProt O14656); experiment: torsin A mutant lysate binding on microarrays – cell lysate, small-molecule microarray, COS7 lysate, 635/667 nm fluorescence, primary screen (AID 1150); settings: COS7 hTOR1A mutant lysate, 635 nm fluorescence, higher = more signal;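 further: score pools 667 nm emission and signal to noise measuring lysate protein binding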
[20] = tested on: Sonic hedgehog protein (Shh); experiment: Sonic hedgehog microarray binding compounds – biochemical, small-molecule microarray, 635/667 nm fluorescence, primary screen (AID 1151); settings: 635 nm fluorescence, higher = more signal;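 further: Shh protein binding to compounds spotted on small-molecule microarray slides; score combines spot fluorescence intensity with signal-to-noise across triplicate slides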

Fibroblast growth factor 2 (Homo sapiens), sequence (P09038 whole entry, looked up): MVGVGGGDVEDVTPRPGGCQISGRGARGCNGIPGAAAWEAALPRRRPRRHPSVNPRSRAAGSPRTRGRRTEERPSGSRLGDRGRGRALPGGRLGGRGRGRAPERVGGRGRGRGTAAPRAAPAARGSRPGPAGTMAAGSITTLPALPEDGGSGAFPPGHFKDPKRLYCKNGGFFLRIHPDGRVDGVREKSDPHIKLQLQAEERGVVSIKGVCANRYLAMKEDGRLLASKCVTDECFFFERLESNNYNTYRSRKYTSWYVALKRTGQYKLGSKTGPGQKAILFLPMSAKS
Follistatin (Homo sapiens), sequence (P19883 whole entry, looked up): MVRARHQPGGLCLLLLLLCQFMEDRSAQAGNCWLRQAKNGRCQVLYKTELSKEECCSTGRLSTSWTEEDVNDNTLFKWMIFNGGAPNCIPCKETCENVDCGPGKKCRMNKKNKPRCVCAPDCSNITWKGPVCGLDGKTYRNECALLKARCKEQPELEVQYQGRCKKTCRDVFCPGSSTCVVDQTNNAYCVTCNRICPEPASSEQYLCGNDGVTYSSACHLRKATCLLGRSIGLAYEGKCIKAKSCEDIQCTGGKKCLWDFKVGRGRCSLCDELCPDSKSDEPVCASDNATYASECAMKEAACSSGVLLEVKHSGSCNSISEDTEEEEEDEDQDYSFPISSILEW
Torsin-1A (Homo sapiens), sequence (O14656 whole entry, looked up): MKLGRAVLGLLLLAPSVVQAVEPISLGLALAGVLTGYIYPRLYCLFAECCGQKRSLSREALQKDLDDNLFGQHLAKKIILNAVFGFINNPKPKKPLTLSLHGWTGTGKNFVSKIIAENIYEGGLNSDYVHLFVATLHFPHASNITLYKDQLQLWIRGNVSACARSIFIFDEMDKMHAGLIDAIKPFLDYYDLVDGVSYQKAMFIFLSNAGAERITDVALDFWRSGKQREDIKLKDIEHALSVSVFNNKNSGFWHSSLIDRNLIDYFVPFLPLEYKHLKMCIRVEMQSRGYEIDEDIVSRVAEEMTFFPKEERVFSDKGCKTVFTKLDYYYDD
Focal adhesion kinase 1 (Homo sapiens), sequence (Q05397 whole entry, looked up): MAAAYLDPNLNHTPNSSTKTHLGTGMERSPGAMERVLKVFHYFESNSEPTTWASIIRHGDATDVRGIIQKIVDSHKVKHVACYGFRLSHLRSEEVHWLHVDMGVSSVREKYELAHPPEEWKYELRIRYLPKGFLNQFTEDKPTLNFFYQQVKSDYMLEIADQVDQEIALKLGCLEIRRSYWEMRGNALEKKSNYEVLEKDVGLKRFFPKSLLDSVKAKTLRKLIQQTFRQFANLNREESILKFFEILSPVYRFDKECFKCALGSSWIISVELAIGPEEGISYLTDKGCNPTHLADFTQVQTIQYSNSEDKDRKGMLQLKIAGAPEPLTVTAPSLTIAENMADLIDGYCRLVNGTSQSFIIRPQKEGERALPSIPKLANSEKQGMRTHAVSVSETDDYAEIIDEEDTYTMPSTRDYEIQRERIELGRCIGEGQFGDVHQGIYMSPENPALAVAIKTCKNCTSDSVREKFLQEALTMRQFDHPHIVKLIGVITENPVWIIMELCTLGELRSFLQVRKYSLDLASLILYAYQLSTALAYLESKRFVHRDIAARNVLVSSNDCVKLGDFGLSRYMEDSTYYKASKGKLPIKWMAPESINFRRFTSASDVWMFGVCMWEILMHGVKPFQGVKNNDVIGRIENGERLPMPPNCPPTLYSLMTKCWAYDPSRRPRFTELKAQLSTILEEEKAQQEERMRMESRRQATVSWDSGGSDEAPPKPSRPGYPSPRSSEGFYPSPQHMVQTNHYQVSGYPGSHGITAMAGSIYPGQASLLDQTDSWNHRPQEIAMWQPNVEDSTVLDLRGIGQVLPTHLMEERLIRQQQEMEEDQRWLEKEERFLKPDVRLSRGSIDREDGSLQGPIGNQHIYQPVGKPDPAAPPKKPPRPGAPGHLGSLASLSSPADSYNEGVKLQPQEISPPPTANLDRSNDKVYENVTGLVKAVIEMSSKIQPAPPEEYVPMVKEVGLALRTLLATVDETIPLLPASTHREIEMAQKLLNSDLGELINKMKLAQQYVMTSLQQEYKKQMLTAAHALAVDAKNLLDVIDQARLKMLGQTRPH
Streptavidin (Streptomyces avidinii), sequence (P22629 whole entry, looked up): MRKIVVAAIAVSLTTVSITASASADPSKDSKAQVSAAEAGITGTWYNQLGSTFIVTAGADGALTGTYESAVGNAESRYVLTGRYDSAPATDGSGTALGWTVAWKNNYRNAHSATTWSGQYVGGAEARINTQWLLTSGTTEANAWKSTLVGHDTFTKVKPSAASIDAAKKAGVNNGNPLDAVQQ
Luciferin 4-monooxygenase (Photinus pyralis), sequence (P08659 whole entry, looked up): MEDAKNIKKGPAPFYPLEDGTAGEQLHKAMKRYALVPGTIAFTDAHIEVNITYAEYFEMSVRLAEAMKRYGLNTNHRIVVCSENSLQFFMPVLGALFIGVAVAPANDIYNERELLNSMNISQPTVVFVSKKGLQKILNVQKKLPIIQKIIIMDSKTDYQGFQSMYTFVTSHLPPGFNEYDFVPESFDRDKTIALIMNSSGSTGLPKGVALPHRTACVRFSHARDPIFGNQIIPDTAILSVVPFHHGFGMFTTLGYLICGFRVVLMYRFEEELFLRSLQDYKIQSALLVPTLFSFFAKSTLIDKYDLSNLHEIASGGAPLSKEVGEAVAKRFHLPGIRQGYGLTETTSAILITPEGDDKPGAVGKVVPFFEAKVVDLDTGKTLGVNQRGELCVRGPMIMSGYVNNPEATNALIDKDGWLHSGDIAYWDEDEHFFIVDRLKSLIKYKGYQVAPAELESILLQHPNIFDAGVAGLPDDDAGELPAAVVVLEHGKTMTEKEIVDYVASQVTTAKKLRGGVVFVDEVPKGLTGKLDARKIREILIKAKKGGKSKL

Row | Structure (SMILES) | composite z-score [1] | composite z-score [2] | composite z-score [3] | composite z-score [4] | composite z-score [5] | composite z-score [6] | z-score [7] | composite z-score [8] | composite z-score [9] | z-score [10] | composite z-score [11] | z-score [12] | z-score [13] | z-score [14] | z-score [15] | composite z-score [16] | composite z-score [17] | composite z-score [18] | composite z-score [19] | composite z-score [20]
1 | C=C(CCCC)C(=O)CC[C@@H](OC(=O)c1ccccc1-c1ccccc1C(=O)O)c1ccc(CO)o1 | 0.39 | 1.1 | -0.248 | 0.294 | 1.3 | 1.31 | 0.31 | 1.38 | 0.445 | -3.84 (inactive) | 0.233 | 0.0462 (inactive) | -0.0968 (inactive) | -0.219 (inactive) | 0.432 (inactive) | -0.3 | 0.181 | 1.29 | 0.854 | 1.08
2 | CC(C)C(O)C1C=CC2C(=O)N(C)C(=O)C2N1N1CCCCC1 (stereo not given) | -0.0134 | 1.11 | 0.776 | 0.447 | 0.336 | 0.329 | -0.115 | -0.146 | 0.763 | -0.686 (inactive) | -0.0226 | 0.788 (inactive) | -0.775 (inactive) | -0.133 (inactive) | 0.0399 (inactive) | 0.482 | -0.0704 | -0.0881 | 1.29 | 0.192
3 | O=C1C2C=CC(C(O)c3ccc(Br)cc3)N(n3cnnc3)C2C(=O)N1Cc1ccccc1 (stereo not given) | 0.648 | 1.16 | 0.407 | 0.974 | 0.722 | 0.298 | -0.901 | 0.425 | 1.15 | 1.66 (inactive) | 0.175 | 0.245 (inactive) | 0.913 (inactive) | 0.127 (inactive) | 1.03 (inactive) | 1.27 | -0.0375 | 0.489 | 1.05 | 0.232
4 | CC(C)[Si]1(C(C)C)O[C@@H](c2ccccc2)c2cc(-c3ccc(-c4ccc(Cl)c(Cl)c4)o3)nc(CCc3ccccc3)c21 | -0.203 | -0.339 | -0.389 | -1.27 | -2.16 | -0.614 | -0.107 | -1.08 | -1.58 | -0.7 (inactive) | -0.306 | -1.03 (inactive) | 0.251 (inactive) | 0.367 (inactive) | 1.52 (inactive) | -0.549 | -0.204 | -0.555 | -0.181 | -0.74
5 | COCC1C2CC[C@H]3C(OCc4ccc(F)cc4C(F)(F)F)OC[C@]4(C)[C@H]3C2=C(CN4C(=O)OC(C)(C)C)[C@H](C)C1COC (stereo not given in full) | 0.976 | 1.18 | 0.475 | 0.764 | 0.342 | -0.593 | 1.52 | -0.348 | 1.14 | 0.248 (inactive) | 0.33 | -1.84 (inactive) | 0.338 (inactive) | 0.0007 (inactive) | 0.172 (inactive) | 1.2 | 0.385 | 0.404 | 1.35 | -1.4
6 | O=C(NCCN1CCOCC1)[C@@H]1c2ccccc2C(=O)N(Cc2cc(F)cc(C(F)(F)F)c2)[C@H]1c1ccc(CO)cc1 | 0.195 | 0.0794 | 0.205 | -0.732 | 0.687 | -0.77 | 2.17 | 0.314 | -0.254 | -0.183 (inactive) | -0.33 | -0.269 (inactive) | 0.153 (inactive) | 0.378 (inactive) | 0.0284 (inactive) | -0.78 | 0.422 | 0.543 | 0.165 | 1.76
7 | Cc1ccc(S[C@]2(C(=O)NCC(C)C)CC(=O)N(Cc3ccccc3)[C@@H]2c2ccc(CO)cc2)cc1 | -0.549 | -0.467 | -0.0956 | -1.2 | -0.795 | -0.42 | -0.254 | -1.4 | -0.282 | -0.766 (inactive) | -0.405 | -1.13 (inactive) | 0.459 (inactive) | -0.179 (inactive) | 0.98 (inactive) | -0.987 | -0.152 | -0.258 | -0.293 | -1.45
8 | O=C1C2C=CC(C(O)c3ccccn3)N(Nc3ccccc3F)C2C(=O)N1c1ccccc1 (stereo not given) | -0.0724 | 0.525 | 1.27 | 0.696 | 0.101 | -0.0308 | 1.03 | -0.377 | 0.253 | -0.323 (inactive) | -0.0672 | 0.894 (inactive) | -0.62 (inactive) | -0.708 (inactive) | 0.901 (inactive) | 0.429 | -0.0986 | 0.456 | 0.432 | -0.461
9 | COCCOC(=O)N1C(=O)[C@@]2(c3cc(C#Cc4ccc(OC)cc4)ccc31)[C@H](c1ccc(O)cc1)N1[C@H](c3ccccc3)[C@H](c3ccccc3)OC(=O)[C@H]1[C@@H]2C(=O)N1CCN(c2ncccn2)CC1 | 1.23 | 1.18 | 0.351 | 0.624 | 1.36 | 0.712 | -0.863 | 0.604 | 0.584 | 0.384 (inactive) | -0.0114 | -0.949 (inactive) | -0.166 (inactive) | -0.114 (inactive) | 0.75 (inactive) | 0.0875 | 0.199 | 0.487 | 0.651 | 0.982
10 | COCCOC(=O)N1C(=O)[C@@]2(c3cc(C#Cc4ccc(OC)cc4)ccc31)[C@H](C(N)=O)[C@H]1C(=O)O[C@H](c3ccccc3)[C@H](c3ccccc3)N1[C@@H]2c1ccc(O)cc1 | -0.994 | -0.923 | -0.582 | -1.48 | -0.694 | -2.13 | -0.335 | -2.08 | 0.17 | -0.245 (inactive) | 0.115 | -4.24 (inactive) | 0.0989 (inactive) | 0.0776 (inactive) | -0.844 (inactive) | -1.23 | 0.295 | -1.2 | -1.29 | -0.692

Source: PubChem BioAssay
